From PubChem
HP1b chromo inh: inhibitors of HP1-beta chromodomain binding to methylated histone tails. AlphaScreen HP1-beta / biotin-H3K9me3 peptide binding. Potency, µM (highest dose often 114 µM), without a hit: at the top dose activity change, negative = inhibition, most hits filed as inhibitors. 390,000 compounds, 0.56% hits. AID 540317; note: nearly all actives have a fitted effect of over 70% in size
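Compound inhibition of the preformed complex between 50 nM HP1-beta and 50 nM biotinylated H3K9me3 peptide was read by AlphaScreen. Buffer was PBS pH 7.4 with 0.01% Tween-20. Incubations ran 30 min at room temperature, with 10 ug/mL donor/acceptor beads.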
JMJD2A Tudor: blocks the human JMJD2A Tudor domain; O75164; AlphaScreen JMJD2A-Tudor / H3K4me3 peptide binding; Potency, µM (doses to about 114 µM), for inactives: at the top dose activity change, negative = inhibition, actives largely listed as inhibitors; 390,000 compounds, 4.4% hits; note: % is set by controls: 0 for no effect and ±100 for the full control effect; nearly all actives have a fitted effect of over 50% in size
PLK1 PBD block: blocks phosphopeptide binding to human PLK1 polo-box domain; Plk1 PBD binding of FITC phosphopeptide, fluorescence polarization; P53350; AID 720504; 360,000 compounds, 2.8% hits; Potency, µM, for the others: max response, negative = inhibition, usual class: inhibitors; note: series mostly up to about 57 µM; % is set by controls: 0 for no effect and ±100 for the full control effect; nearly all actives have a fitted effect of over 65% in size
ALOX12 inh: inhibitors of human 12S-lipoxygenase ALOX12 | purified 12hLO, xylenol orange hydroperoxide absorbance | P18054 | AID 1671190 | Potency, µM (titrated, usually from 108 µM), inactives show top-dose activity change, negative = inhibition, hits mostly inhibitors | 580,000 compounds, 1.1% hits; note: % is set by controls: 0 for no effect and ±100 for the full control effect
Target sequence (P18054 whole entry, looked up): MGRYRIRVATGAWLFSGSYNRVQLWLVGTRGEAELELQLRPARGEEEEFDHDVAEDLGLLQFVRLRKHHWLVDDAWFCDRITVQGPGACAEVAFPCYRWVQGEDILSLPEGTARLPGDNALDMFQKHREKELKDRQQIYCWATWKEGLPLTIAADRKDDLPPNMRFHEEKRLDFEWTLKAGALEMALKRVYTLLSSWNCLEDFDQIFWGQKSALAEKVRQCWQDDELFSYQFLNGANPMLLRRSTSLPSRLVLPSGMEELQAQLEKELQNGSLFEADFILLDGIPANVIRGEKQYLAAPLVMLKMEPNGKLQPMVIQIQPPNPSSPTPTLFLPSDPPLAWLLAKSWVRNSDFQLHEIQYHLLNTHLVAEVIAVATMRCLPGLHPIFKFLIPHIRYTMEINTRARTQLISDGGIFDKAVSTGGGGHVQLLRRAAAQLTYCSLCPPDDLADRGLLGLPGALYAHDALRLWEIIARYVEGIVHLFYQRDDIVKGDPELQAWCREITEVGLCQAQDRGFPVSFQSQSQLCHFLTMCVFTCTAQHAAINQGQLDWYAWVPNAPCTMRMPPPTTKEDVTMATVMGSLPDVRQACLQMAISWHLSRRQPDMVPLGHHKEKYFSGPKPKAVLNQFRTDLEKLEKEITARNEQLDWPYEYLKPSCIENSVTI
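Hydroperoxide product was detected by ferrous iron/xylenol orange as the 573 to 405 nm absorbance ratio. Arachidonic acid at 40 uM (final) was turned over for 30 min at room temperature by 150 nM human 12hLO, pH 7.0 Hepes buffer, after 15 min compound preincubation.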
G9a inh: G9a (human) methyltransferase inhibition | 350,000 compounds, 8.8% hits | Q96KQ7 | G9a H3K9 monomethylation, AlphaScreen, 2 h | Potency, µM (series often up to 102 µM), for inactives: at the highest dose activity, negative = inhibition, usual class: inhibitors; note: % is set by controls: 0 for no effect and ±100 for the full control effect; nearly all actives have a fitted effect of over 75% in size
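AlphaScreen read-out: biotin-H3K9 peptide (500 nM) methylation by 20 nM enzyme with 20 uM SAM, 2 h at room temperature after 15 min compound preincubation; anti-monomethyl H3K9 antibody plus donor/acceptor beads, 10 min dark.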
BAZ2B block: inhibitors of human BAZ2B bromodomain; Q9UIF8; AlphaScreen BAZ2B-H3K14Ac peptide displacement; Potency, µM (titrated, usually from 114 µM), without a hit: at the highest dose activity change, negative = inhibition, most hits filed as inhibitors; 360,000 compounds, 4.4% hits; note: % is set by controls: 0 for no effect and ±100 for the full control effect; nearly all actives have a fitted effect of over 60% in size
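Multi-concentration screen (max 110 uM) measuring displacement of acetylated histone H3 peptide from BAZ2B by AlphaScreen, using 50 nM protein, 50 nM peptide and 10 ug/mL streptavidin donor plus Ni-chelate acceptor beads.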
* marks the source's active call; other numbers are inactive results; ? = inconclusive; . = not tested or not shown; [ ] = remark or other dose. Hits are enriched below; roughly 9% of the tested compounds scored in any of these assays. Calls come from the whole dose curve; as a rule, active = well fitted curve in the direction sought with a large enough effect; inconclusive = small, poorly fitted or top-dose-only effect, or another doubt; inactive = no such curve, though single readings can be large; an effect the other way counts as inactive or inconclusive. Potency is the fitted concentration of half-maximal effect.

SMILES | HP1b chromo inh | JMJD2A Tudor | PLK1 PBD block | ALOX12 inh | G9a inh | BAZ2B block
COc1cc(C2=NOC(C(=O)Nc3ccc4c(c3)OCO4)C2)cc(OC)c1OC (configuration not stated) | 10.4% | -33.7% | -13.5% | 2.7% | 25.1µM* | -35.4%
COc1ccc(Br)cc1C(=O)NC(=S)Nc1ccc(Cl)c(C(=O)O)c1 | ? | -21.8% | 11.9µM* | ? | 20µM* | -10.5%
C=C(C)C(=O)OCCCCCCOc1ccc(C(=O)O)cc1 | ? | 11.2µM* | ? | 0.4% | 9.9%[12.7 µM] | ?
CC(C)C[C@H]1COc2cccc(N3CCC[C@@H]3CO)c2S(=O)(=O)N1 | . | . | -9.2% | 6.7% | . | .
CCCOc1ccccc1C1NC(=O)NC(C)=C1C(=O)OCCOC (configuration not stated) | 19.9% | -8.8% | -5.5% | 0.0% | 13.4%[2.33 µM] | -1.3%
CCN(CC)S(=O)(=O)c1cc(NC(=O)c2ccc(Br)s2)ccc1C | -12.1% | ? | 18.9µM* | -4.5% | -21.5% | -19.0%
COc1ccccc1C(=O)NCC(=O)NC(C)c1ccc(-n2ccnc2)cc1 (configuration not stated) | 9.8% | -20.1% | 3.4% | 2.7% | 10µM* | -1.9%
CCOC(=O)C1CCN(S(=O)(=O)c2ccc3c(c2)NC(=O)C(C)C(=O)N3)CC1 (configuration not stated) | 47.1% | -10.4% | -5.0% | 8.1%[57.4 µM] | 9.2% | -21.9%
COc1cc(N)ccc1NC(=O)c1cccs1 | 30.9% | -33.3% | -8.5% | ? | 8.91µM* | 5.9%
CC(C)c1ccccc1OCCCCN1CCCCC1 | 36.0% | -4.0% | -2.5% | 0.0% | . | .
C#CCOCCOCCOCCNc1nc(N2CCN(C(=O)C([C@@H](C)O)n3cc([C@@H](N)CCCCN)nn3)CC2)nc(N2CCN(C(=O)[C@H](CCCCN)n3cc([C@@H](N)[C@H](C)CC)nn3)CC2)n1 (some centres not stated) | 87.9% | ? | -16.9% | 10.7% | . | .
COc1cc(OC)c(C2=NOC(C(=O)NCc3ccc4c(c3)OCO4)C2)cc1Cl (configuration not stated) | 9.2% | -19.6% | 1.9% | -31.9% | -1.4%[12.7 µM] | -8.7%
C=C(C)C(=O)Nc1cccc(C2=NOC3(C2)C[C@@H](C(N)=O)N(C(=O)CCCCC)C3)c1 (some centres not stated) | 1.58µM* | 1.78µM* | 11.9µM* | -7.3% | ? | 1.41µM*
Cc1noc(C)c1-c1cc(N2CCN(C)CC2)ncn1 | . | . | . | ? | 1.4%[0.501 µM] | .
CSc1nc(-c2ccco2)cc(-c2ccccc2)c1C#N | 161.0% | -10.3%[11.4 µM] | -13.7% | ? | 50.1µM* | 24.2%
CC(CCc1ccccc1)NC(=O)CN1CCN(c2ccc(O)cc2)CC1 (configuration not stated) | 89.1µM* | 44.7µM* | -2.9% | ? | 7.94µM* | ?
Nc1ccc(N2CCOCC2)c2nonc12 | -2.1% | -32.6% | -4.4% | 39.8µM* | . | ?
CCOc1ccc(OCCOCCN2CCCC2)cc1 | -19.7% | 28.2µM* | -6.0% | ? | 8.91µM* | ?
Cc1ccc(-c2nc(SCC(=O)N(C)C3CCS(=O)(=O)C3)[nH]c2-c2ccc(C)cc2)cc1 (configuration not stated) | -16.8% | ? | -9.8% | -26.5% | ? | 50.1µM*
O=C(Cc1ccc(Cl)cc1)N1CCC2(CC1)NC(=O)N(c1ccccc1Cl)N2 | . | . | . | 1.41µM* | . | .
N#CCCn1cc(C(=O)NCc2ccccc2)c(-c2cccs2)n1 | 36.7% | -4.8% | 6.7% | 0.6% | 12.6% | -3.8%
COc1ccc(C)cc1NS(=O)(=O)c1ccc(Br)s1 | 39.7% | -7.9% | 2.2% | -2.1% | 18.6%[2.33 µM] | 0.3%
COc1cccc(NC(=O)CSc2nnc(-c3cc(-c4ccccn4)nc4ccccc34)o2)c1 | 49.4% | -17.4% | -0.2% | 86.4% | -13.3%[12.7 µM] | 19.8%
CCSc1ccc(C(=O)Nc2ccc(-c3nc4ccc(C)cc4s3)cc2)cc1 | 16.8%[57 µM] | -1.9% | . | -2.7% | 13.1%[59 µM] | -2.0%
CCOc1ccccc1N(CC(=O)Nc1ccccc1C(=O)N1CCOCC1)S(C)(=O)=O | 15.0% | -7.4% | -8.2% | 0.0% | . | -14.3%
O=[S+]([O-])(c1cccs1)N1CCn2c(nnc2C2CCCNC2)C1 (configuration not stated) | . | . | . | 72.3% | . | .
CCOc1ccc(N2CC(c3nc4ccccc4n3CCC3CCCCC3)CC2=O)cc1 (configuration not stated) | 25.8% | -19.4% | . | 2.1% | -39.8%[59 µM] | -21.5%
Clc1ccc(-n2cccc2CN2CCc3c([nH]c4ccccc34)C2c2ccccn2)nc1 (configuration not stated) | -10.1% | 35.5µM* | -10.0% | -8.0% | 17.8µM* | 25.1µM*
